Only a selection was taken, and hits are over-represented in it overall.
Dicer processing = inhibitors of human Dicer processing of pre-microRNA; cat-ELCCA pre-miR-21 Dicer processing, chemiluminescence; stronger effect = higher value; AID 1347074; 47,000 tested, 6% active; z-score at 25 µM; Q9UPY3; in the data active means z-score above about 3, passing the limit was not always enough;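 further: plate controls were vehicle for no effect and no enzyme for full effect; higher signal means more uncleaved substrate so more Dicer inhibition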
Target sequence (Q9UPY3 whole entry, looked up): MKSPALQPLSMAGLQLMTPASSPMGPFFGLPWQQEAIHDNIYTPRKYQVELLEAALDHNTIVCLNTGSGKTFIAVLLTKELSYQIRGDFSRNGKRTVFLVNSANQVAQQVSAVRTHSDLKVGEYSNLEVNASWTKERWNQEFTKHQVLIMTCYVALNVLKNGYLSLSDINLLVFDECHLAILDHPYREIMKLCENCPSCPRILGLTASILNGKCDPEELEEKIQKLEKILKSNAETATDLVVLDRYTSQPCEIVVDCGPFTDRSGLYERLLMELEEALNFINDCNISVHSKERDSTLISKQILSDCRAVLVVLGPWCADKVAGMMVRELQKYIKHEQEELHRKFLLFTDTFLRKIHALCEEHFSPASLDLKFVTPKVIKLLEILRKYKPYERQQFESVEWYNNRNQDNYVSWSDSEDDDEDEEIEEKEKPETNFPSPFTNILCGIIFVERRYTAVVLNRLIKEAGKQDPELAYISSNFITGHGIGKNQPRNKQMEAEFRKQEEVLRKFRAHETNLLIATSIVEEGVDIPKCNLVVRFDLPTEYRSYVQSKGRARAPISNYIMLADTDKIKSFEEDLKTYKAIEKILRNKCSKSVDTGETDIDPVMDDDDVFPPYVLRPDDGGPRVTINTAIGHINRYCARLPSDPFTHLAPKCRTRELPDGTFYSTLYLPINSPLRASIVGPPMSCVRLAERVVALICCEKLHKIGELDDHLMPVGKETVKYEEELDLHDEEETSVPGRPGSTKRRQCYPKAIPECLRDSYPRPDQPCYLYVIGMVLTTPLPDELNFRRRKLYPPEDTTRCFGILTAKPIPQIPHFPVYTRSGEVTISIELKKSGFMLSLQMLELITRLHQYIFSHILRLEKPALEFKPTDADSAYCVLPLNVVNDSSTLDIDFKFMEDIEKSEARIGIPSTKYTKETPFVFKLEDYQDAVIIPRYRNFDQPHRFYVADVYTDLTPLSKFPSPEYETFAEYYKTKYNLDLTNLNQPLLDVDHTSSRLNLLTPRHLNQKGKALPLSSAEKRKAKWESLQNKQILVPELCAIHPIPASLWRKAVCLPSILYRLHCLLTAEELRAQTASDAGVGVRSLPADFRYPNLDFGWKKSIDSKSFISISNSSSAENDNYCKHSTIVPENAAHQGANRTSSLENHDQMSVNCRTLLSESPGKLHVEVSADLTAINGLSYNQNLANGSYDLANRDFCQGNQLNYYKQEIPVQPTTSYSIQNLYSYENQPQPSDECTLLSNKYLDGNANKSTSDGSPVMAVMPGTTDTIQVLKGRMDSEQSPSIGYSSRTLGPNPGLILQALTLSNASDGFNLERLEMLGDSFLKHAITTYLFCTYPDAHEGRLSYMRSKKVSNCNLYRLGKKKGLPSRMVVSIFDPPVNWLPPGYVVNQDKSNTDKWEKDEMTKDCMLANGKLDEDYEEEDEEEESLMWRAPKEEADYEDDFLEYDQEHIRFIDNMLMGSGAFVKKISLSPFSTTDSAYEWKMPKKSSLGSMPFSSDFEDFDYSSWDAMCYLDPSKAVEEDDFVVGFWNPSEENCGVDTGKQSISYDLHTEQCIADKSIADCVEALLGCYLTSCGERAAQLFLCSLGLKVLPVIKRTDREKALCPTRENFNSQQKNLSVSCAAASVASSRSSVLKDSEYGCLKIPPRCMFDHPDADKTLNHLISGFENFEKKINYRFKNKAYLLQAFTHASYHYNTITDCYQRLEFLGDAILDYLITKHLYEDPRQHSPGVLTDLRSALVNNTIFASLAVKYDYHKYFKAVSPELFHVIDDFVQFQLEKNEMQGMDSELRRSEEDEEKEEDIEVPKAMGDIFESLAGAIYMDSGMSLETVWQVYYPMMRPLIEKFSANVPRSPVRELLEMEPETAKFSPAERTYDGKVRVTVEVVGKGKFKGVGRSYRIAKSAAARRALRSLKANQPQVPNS
* hit, by the source's call.

`CC(=O)NC(=S)NNC(=O)c1cccc([N+](=O)[O-])c1` gave Dicer processing -1.1.
COCOc1ccc(C(=O)O)cc1OC was read as Dicer processing -0.83.
For O=C(CCn1nnc(-c2cccc(Cl)c2Cl)n1)NNC(=S)Nc1ccc(Cl)c(Cl)c1 the results were Dicer processing 9.4*.
`CCOC(=O)C1CCN(c2nc(OC)nc(OC)n2)CC1` gave Dicer processing -0.28.
Cn1c(SCC(=O)c2ccc(Cl)cc2)nnc1C(F)(F)F was read as Dicer processing -0.22.
Screening O=C(Nc1nccs1)c1cc2ccccc2c(=O)o1 returned Dicer processing -1.1.
`CN1CC(=O)N/C1=N\C(=O)Nc1cccc(Cl)c1` gave Dicer processing -1.5.
For NC(=O)CN1C(C(=O)c2ccccc2)=C(NCc2ccccc2)c2ccccc2S1(=O)=O the results were Dicer processing 0.71.
`Cn1c(=O)c2cc3cc(Cl)c(Cl)cc3nc2n(C)c1=O` gave Dicer processing -0.4.
For Cc1ccc(S(=O)(=O)NNC(=S)Nc2ccc(Br)c(C)c2)cc1 the results were Dicer processing 2.6.
`CN(C)/C=N/NS(=O)(=O)c1ccccc1` gave Dicer processing -0.67.
`CC(NC1CCS(=O)(=O)C1)C(=O)O` (stereo not given) gave Dicer processing 0.92.
`CCOC(=O)C(=O)Nc1nc2ccc(S(C)(=O)=O)cc2s1` gave Dicer processing 5.8*.
`Cc1cc(C(F)(F)F)nn1Cc1ccc(C(=O)O)cc1` gave Dicer processing 1.9.
For O=S(=O)(CS(=O)(=O)Nc1nc2ccc(Cl)cc2s1)Nc1nc2ccc(Cl)cc2s1 the results were Dicer processing 0.06.
`O=C(Oc1ccc2c(=O)c(-c3ccc(Cl)cc3)c(C(F)(F)F)oc2c1)N1CCOCC1` gave Dicer processing 4*.
CCOC(=O)c1cnn(-c2ccc(NS(=O)(=O)c3ccc(C)cc3)cc2)c1C(F)(F)F was read as Dicer processing 1.1.
Cc1csc(C(=O)NNC(=O)C(Cl)Cl)c1 was read as Dicer processing 0.01.
For COc1ccc(CNc2nc3ccccc3n2C)cc1OC the results were Dicer processing 1.8.
Cc1nc(-c2ccc(S(=O)(=O)NCCN(C)C)s2)cs1 was read as Dicer processing -1.3.
For CCOC(=O)C(=CNc1ccc(-c2nnc(C(F)(F)F)o2)cc1C)C(=O)OCC the results were Dicer processing -1.4.
For CCCCC(=O)Nc1sc2c(c1C(=O)OCC)CC(C)(C)OC2 the results were Dicer processing -0.37.
`CCNC(=S)Nc1sc(C)c(C)c1C(=O)OCC` gave Dicer processing 5.3*.
O=C1c2ccccc2S(=O)(=O)N1CCCCN1CCN(c2ncccn2)CC1 was read as Dicer processing 0.08.
For CCOC(=O)c1sc(-c2ccc(C(F)(F)F)cc2)nc1O the results were Dicer processing -0.27.
Screening Cc1ccc(S(=O)(=O)NC(=O)NCCCNC(=O)OC(C)(C)C)cc1 returned Dicer processing -0.84.
`O=S(=O)(c1ccc(-c2ccc(S(=O)(=O)N3CCOCC3)s2)s1)N1CCOCC1` gave Dicer processing -0.29.
Screening O=C(Nc1ccc(OCc2ccccc2)cc1)N1CCCc2ccccc21 returned Dicer processing 2.1.
Screening CCOC(=O)Oc1ccc2c(=O)c(Oc3cc(C)cc(C)c3)coc2c1 returned Dicer processing 0.12.
`Cc1nc(N2CCCCC2)c2oc3ccccc3c2n1` gave Dicer processing 0.92.
Screening Oc1c(C(Nc2ccccc2Cl)c2cccnc2)ccc2cccnc12 (stereo not given) returned Dicer processing 6.2*.
Screening Cn1c(=O)[nH]c(=O)c2[nH]c(N(CCO)Cc3ccccc3)nc21 returned Dicer processing -0.88.
`Cc1ccn2c(-c3csc(Nc4ccc(O)cc4)n3)c(C)nc2c1` gave Dicer processing 7.1*.
`CCCCc1n(CC(=O)c2ccccc2)c2ccccc2[n+]1C` gave Dicer processing 0.12.
For CCCOC(=O)C1=C(C)NC2=C(C(=O)CC(C)(C)C2)C1c1cccc(Cl)c1 (stereo not given) the results were Dicer processing -0.11.
For Cc1ccc(C2CC(c3cccc(C)c3)n3ncnc3N2)cc1 (stereo not given) the results were Dicer processing -0.36.
O=C(O)C1CC(=O)N(Cc2ccc(F)cc2)C1 (stereo not given) was read as Dicer processing 0.24.
CCOC(=O)NC(=S)Nc1sc2c(c1C(=O)OCC)CCCC2 was read as Dicer processing -1.4.
`S=c1[nH]nc(Nc2ccc(I)cc2)s1` gave Dicer processing 1.6.
`CCN(CC)CC#CC(O)(c1ccccc1)c1ccccc1` gave Dicer processing 0.86.
Screening CCOC(=O)C1C2C=CC3(CN(C(c4ccccc4)c4ccccc4)C(=O)C13)O2 (stereo not given) returned Dicer processing -0.14.
`CN(C)/C=C(\C#N)C(=O)Nc1ccc(F)c(F)c1` gave Dicer processing -0.44.
`FC(F)(F)c1cc(/C=C/c2noc(C(F)(F)F)n2)cc(C(F)(F)F)c1` gave Dicer processing 0.29.
`Nc1nc(N)c(S(=O)(=O)c2ccccc2)c(N2CCOCC2)n1` gave Dicer processing 1.8.
For CCCCn1c(C)cc(=S)cc1C the results were Dicer processing 4.5*.
For O=C1C(=O)N(CCCN2CCOCC2)C(c2ccccc2)/C1=C(\O)c1ccccc1 (stereo not given) the results were Dicer processing 0.77.
`O=C(Oc1ccc2cc(Br)ccc2c1)c1ccco1` gave Dicer processing 5.8*.
Screening O=C(O)c1cc(-c2cc(C(=O)O)c3ccccc3n2)nc2ccccc12 returned Dicer processing 0.45.
`O=c1cc(-c2ccccc2)nc2c(-c3ccccc3)c(C(F)(F)F)[nH]n12` gave Dicer processing 4*.
Screening CCOC(=O)c1c(NC(=O)CCC(=O)OC)sc2c1CCCC2 returned Dicer processing -1.2.
Screening CN(C)c1ccc(C2CC(=O)C=C(NC3Cc4ccccc4C3)C2)cc1 (stereo not given) returned Dicer processing 4.6*.
COc1cc(S(=O)(=O)N2CCC(C)CC2)ccc1Cl was read as Dicer processing -0.36.
For CCCOc1ccc(C2C3=C(CC(C)(C)CC3=O)NC3=C2C(=O)CC(C)(C)C3)cc1 the results were Dicer processing -0.5.
For Fc1cccc(NC(=S)NC(c2ccccc2)c2ccccc2)c1 the results were Dicer processing 4.9*.

Source: PubChem BioAssay (Center for Chemical Genomics, University of Michigan)
